{"source": "ChEMBL document CHEMBL4513139", "about": "“CO-ADD screening of University of Strathclyde (UK) compounds”", "key": {"Klebsiella pneumoniae": {"system": "Klebsiella pneumoniae", "conditions": "Concentration 32 ug.mL-1; ASSAY_TEST Inhibition of Bacterial Growth; detection method Absorption (OD600); MEDIA CAMHB; plate type 384well; NBS; CORNING #3640; time 18 hr"}, "Candida albicans": {"system": "Candida albicans", "conditions": "32 ug/mL"}, "Cryptococcus neoformans": {"system": "Cryptococcus neoformans", "conditions": "Concentration 32 ug.mL-1; ASSAY_TEST Inhibition of Fungal Growth; detection method Resazurin; Absorption (OD600-OD570); plate type 384well; NBS; CORNING #3640"}}, "note": "Results with a measured potency or affinity are listed apart."}
{"smiles": "CCOP(=O)(OCC)C(Cc1cn(Cc2cnc(C)nc2N)nn1)C(=O)O.O=C(O)C(F)(F)F", "note": "(stereo not drawn)", "values": [{"measurement": "Inhibition", "setting": "Klebsiella pneumoniae", "value": -0.1, "unit": "%"}, {"measurement": "Inhibition", "setting": "Candida albicans", "value": 2.73, "unit": "%"}, {"measurement": "Inhibition", "setting": "Cryptococcus neoformans", "value": -36.59, "unit": "%"}]}
